Experimental data published in PubChem BioAssay AID2710 (National Center for Advancing Translational Sciences (NCATS), 2010).
Active and inactive are the calls of the source.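 How the source made its calls: active means compounds whose dose response marks them as Clk4 kinase inhibitors with a measurable half-maximal potency; inactive means the rest.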

Target: Dual specificity protein kinase CLK4 (Homo sapiens) (UniProt Q9HAZ1)
Assay: Kinase Inhibition Profile Study on Inhibitors of CDC-like Kinase 4
Details: Reaction Biology radiometric kinase assay, 10 uM ATP
From the text: NIH Molecular Libraries Probe Production Centers Network [MLPCN] NIH Chemical Genomics Center [NCGC] MLSCN Grant: 1R03MH084827-01 Assay Submitter (PI): Tom Misteli NCGC Assay Overview: Alternative splicing of pre-mRNAs plays a major role in the regulation of eukaryotic gene expression. Alternative splicing is now thought to be one of the primary reasons for the complexity of higher organisms leading to an average of three protein isoforms per gene. Aberrant splicing can lead to a number of diseases and is known to play a role in rare genetic diseases such as progeria syndrome. Hutchinson-Gilford Progeria Syndrome (HGPS) is a pediatric premature aging disease caused by a spontaneous mutation in the lamin A/C (LMNA) gene due to a single point mutation in the lamin A gene effecting 1 in 4 million people. To identify both specific splicing modulators of the lamin A gene as well as general splicing modulators, a cell-based HTS assay was developed using a minigene reporter system (AIDs, 1459 & 1487). […] The Clk family is part of the CMGC group of protein kinases which includes Dyrks and are essential kinases found in all eukaryotes. Clks have been implicated to play a role in the regulation of alternative splicing; while Dyrks, in particular over expression of Dyrk1A, has been linked to diseases as Down syndrome and Alzheimer disease. This AID summarizes the characterization of lead Clk4 inhibitors in a panel of these related kinases: Clk1, 2 & 3, DYRK1/DYRK1A, and DYRK1B. Potency against Clk4 was also confirmed in the panel.
All kinase reactions were performed using 10 uM ATP in the assay. 100% activity was taken from kinase reactions with DMSO alone (the vehicle used for compound stock solutions).

Chain of Dual specificity protein kinase CLK4 (Homo sapiens) (Q9HAZ1 whole entry, looked up): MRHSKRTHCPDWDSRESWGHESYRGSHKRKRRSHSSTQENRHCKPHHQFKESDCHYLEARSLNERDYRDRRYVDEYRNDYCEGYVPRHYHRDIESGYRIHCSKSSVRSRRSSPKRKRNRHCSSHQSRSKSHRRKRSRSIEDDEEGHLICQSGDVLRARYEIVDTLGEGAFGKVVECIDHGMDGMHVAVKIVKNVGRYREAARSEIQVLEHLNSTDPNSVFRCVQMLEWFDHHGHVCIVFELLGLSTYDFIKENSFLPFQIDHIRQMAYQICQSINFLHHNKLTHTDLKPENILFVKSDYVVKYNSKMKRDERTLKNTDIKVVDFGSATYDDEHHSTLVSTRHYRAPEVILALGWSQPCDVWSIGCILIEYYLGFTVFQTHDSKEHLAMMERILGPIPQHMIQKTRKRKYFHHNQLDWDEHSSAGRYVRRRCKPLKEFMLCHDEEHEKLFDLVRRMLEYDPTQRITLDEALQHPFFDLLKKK

Potency, active:
Cc1nc(CNc2ncnc3ccc(-c4ccoc4C)cc23)cs1 850 nM
OCc1ccc(-c2ccc3ncnc(NCCc4cnc[nH]4)c3c2)o1 1290 nM
CCOC(=O)c1ccc(-c2ccc3ncnc(NCc4ccc(C)o4)c3c2)o1 230 nM
c1csc(CNc2ncnc3ccc(-c4ccoc4)cc23)c1 249 nM
COc1cccc(-c2ccc3ncnc(NCc4cccs4)c3c2)c1 1050 nM
CN(Cc1ncc[nH]1)c1ncnc2ccc(-c3ccc4c(c3)OCO4)cc12 120 nM
c1nc(NCC2CCCC2)c2cc(-c3ccc4c(c3)OCO4)ccc2n1 90 nM
Cc1occc1-c1ccc2ncnc(NCCc3cnc[nH]3)c2c1 740 nM
c1nc(NCCc2cnc[nH]2)c2cc(-c3ccoc3)ccc2n1 840 nM
Cc1nc(CN(C)c2ncnc3ccc(-c4ccc5c(c4)OCO5)cc23)cs1 11 nM
CCOC(=O)c1ccc(-c2ccc3ncnc(NCCc4cnc[nH]4)c3c2)o1 250 nM
O=C(O)c1ccc(-c2ccc3ncnc(NCCc4cnc[nH]4)c3c2)o1 940 nM
Cc1nc(CNc2ncnc3ccc(-c4ccoc4)cc23)cs1 340 nM
CC(C)(C)CNc1ncnc2ccc(-c3ccc4c(c3)OCO4)cc12 70 nM
c1nc(NCC2CCOC2)c2cc(-c3ccc4c(c3)OCO4)ccc2n1 (stereo unspecified) 29 nM
Cc1ccc(CNc2ncnc3ccc(-c4ccoc4C)cc23)o1 490 nM
Cc1nc(CNc2ncnc3ccc(-c4ccc5c(c4)OCO5)cc23)cs1 40 nM
CCOC(=O)c1ccc(-c2ccc3ncnc(NCc4ncc[nH]4)c3c2)o1 790 nM
c1coc(-c2ccc3ncnc(NCc4cccs4)c3c2)c1 1090 nM
CCOC(=O)c1ccc(-c2ccc3ncnc(NCc4csc(C)n4)c3c2)o1 810 nM
c1csc(CNc2ncnc3ccc(-c4ccc5c(c4)OCO5)cc23)c1 39 nM
